Source: PubChem BioAssay (NCI)
The panel holds about 83,000 compounds, 20% with a hit somewhere; the sample as a whole holds those more often.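 The test compound was applied at a single concentration to cells in 96-well plates for 48 hours, and percent growth was recorded.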 The source made the active and inactive calls. The calls were made as follows: active = growth percent below 10; inactive = the rest.

Assays:
Assay in all cases: NCI-60 one-dose screen, 48 h (100 = growth as untreated, 0 = no growth, -100 = all killed)
Conditions in all cases: 10 µM unless noted
[1] = system: SK-MEL-2 melanoma
[2] = system: EKVX NSCLC
[3] = system: SN12C renal
[4] = system: UO-31 renal
[5] = system: TK-10 renal
[6] = system: ACHN renal
[7] = system: CAKI-1 renal
[8] = system: A498 renal
[9] = system: CCRF-CEM leukemia
[10] = system: MOLT-4 leukemia
[11] = system: SR leukemia
[12] = system: RPMI-8226 leukemia
[13] = system: OVCAR-8 ovarian
[14] = system: OVCAR-5 ovarian
[15] = system: OVCAR-4 ovarian
[16] = system: SK-OV-3 ovarian
[17] = system: IGROV1 ovarian
[18] = system: OVCAR-3 ovarian
[19] = system: HS 578T breast
[20] = system: NCI/ADR-RES ovarian

Measured: growth

S=C(Nc1ccccc1)Nc1ccc(OCc2nc3ccccc3[nH]2)cc1
inactive: [1] 24.6% | [2] 46.3% | [3] 47.1% | [4] 30.4% | [5] 72.3% | [6] 24.6% | [7] 18.9% | [8] 72.1% | [9] 28.9% | [10] 19.8% | [11] 32.5% | [12] 39.2% | [13] 35.8% | [14] 66.3% | [15] 38.9% | [16] 86.6% | [17] 56.3% | [18] 29% | [19] 50.6% | [20] 43%

C#CCOc1ccc(/C=N/Nc2nc(-c3ccc(F)cc3)cs2)cc1OC
inactive: [1] 60.8% | [2] 62.5% | [3] 68.9% | [4] 48.4% | [5] 156% | [6] 64.5% | [7] 56.2% | [8] 80.7% | [9] 26.3% | [10] 12.1% | [11] 25.5% | [12] 35.5% | [13] 63.8% | [14] 84.9% | [15] 65.6% | [16] 88% | [17] 72.6% | [18] 71.2% | [19] 81.2% | [20] 32.2%

O=C(CN1C(=O)/C(=C/c2ccccc2Cl)SC1=S)N1CCOCC1
inactive: [1] 103% | [2] 99.8% | [3] 78.5% | [4] 66.5% | [5] 112% | [6] 61.2% | [7] 90.9% | [8] 119% | [9] 61.8% | [10] 85.9% | [11] 34.3% | [12] 58.8% | [13] 97.1% | [14] 98.3% | [15] 78.2% | [16] 124% | [17] 107% | [18] 77.1% | [19] 106% | [20] 95.5%

Cn1cc(NC(=O)c2cc(NC(=O)c3ccc(C#Cc4ccccc4)cc3)cn2C)cc1C(=O)NCCCN1CCOCC1
inactive: [1] 86.2% | [2] 80.9% | [3] 40% | [4] 67.8% | [5] 126% | [6] 63.8% | [7] 56.9% | [8] 114% | [13] 38.9% | [14] 83.2% | [15] 63% | [16] 83.2% | [17] 66.8% | [18] 46% | [19] 95.9% | [20] 90%
active: [9] 0.88% | [10] -19.3% | [11] -34.3% | [12] -42.6%

C=C1CC[C@@H]2[C@]3(C)COC(c4ccco4)O[C@@H]3CC[C@@]2(C)[C@@H]1C/C=C1/C(=O)OCC1OC(C)=O (stereo not given in full)
inactive: [1] 59.5% | [2] 89.3% | [4] 35.4% | [5] 111% | [6] 33.9% | [7] 36.1% | [8] 129% | [14] 35.8% | [15] 48.2% | [16] 105% | [19] 66.8%
active: [3] 3.28% | [9] -19.8% | [10] 2.43% | [11] -21% | [12] -30.9% | [13] -8.73% | [17] 9.51% | [18] -28.9% | [20] 8.21%

Cc1cccc(-c2nc(Nc3cccc(S(N)(=O)=O)c3)c3ccccc3n2)c1
inactive: [1] 66.6% | [2] 45.5% | [3] 51.7% | [4] 29.7% | [5] 73.7% | [6] 38.1% | [7] 46.9% | [8] 47.7% | [9] 31.7% | [10] 27.6% | [11] 33% | [12] 38.3% | [14] 77.2% | [15] 52.3% | [16] 102% | [17] 66.1% | [18] 73.4% | [19] 76.5% | [20] 22.8%
active: [13] 2.28%

COc1ccc(C(=O)/C=C/c2ccc(OCc3ccc(F)cc3)c(OC)c2)cc1OC
inactive: [1] 52.9% | [2] 59.9% | [4] 21.5% | [5] 39.6% | [6] 28.5% | [7] 32.6% | [8] 94.7% | [15] 17.3% | [16] 40.2% | [17] 17.5% | [18] 18.2% | [19] 84.7% | [20] 11%
active: [3] -1.58% | [9] 7.26% | [10] 9.77% | [11] 7.52% | [12] 1.35% | [13] -7.27% | [14] 1.16%

O=C1NC(=O)c2c1c1c3cc(Br)ccc3[nH]c1c1oc3ccc(F)cc3c21
inactive: [2] 20.7% | [4] 10.8% | [5] 66.7% | [12] 14.8% | [14] 51.7% | [20] 10%
active: [1] -58.3% | [3] -39.1% | [6] -72.5% | [7] -64.8% | [8] -83.1% | [9] 2.94% | [10] -5.4% | [11] 4.79% | [13] -44.7% | [15] -88% | [16] -5.1% | [17] -46.9% | [18] -33.3% | [19] -34.9%

COc1cc2c(c(OC)c1OC)C(=O)CC(c1cccc(NC(=O)c3cc(NC(=O)[C@H](C)N)ccc3Cl)c1)O2 (stereo not given in full)
inactive: [1] 33.5% | [2] 48.4% | [3] 51.8% | [4] 46.4% | [5] 101% | [6] 50.4% | [7] 51.5% | [8] 80.7% | [9] 12.4% | [14] 88% | [15] 44.4% | [16] 102% | [17] 70.3% | [18] 25.7% | [19] 66.9% | [20] 11.1%
active: [10] 8.42% | [11] 9.41% | [12] 4.69% | [13] 9.03%

C/C(=N\N=C1/C(=O)Nc2ccccc21)c1ccc2c(c1)Nc1ccccc1S2
inactive: [1] 80.5% | [2] 43.7% | [3] 42.1% | [4] 34.4% | [5] 78.7% | [6] 56.1% | [7] 49.4% | [8] 28.2% | [9] 45.8% | [10] 11.4% | [11] 44.5% | [12] 38.7% | [13] 56% | [14] 83.7% | [15] 37.4% | [16] 101% | [17] 45.6% | [18] 34.9% | [19] 72.1% | [20] 59.4%

COc1cc2oc(-c3cccc(C(=O)Nc4ccc(Cl)cc4)c3)cc(=O)c2c(OCCNC(=O)[C@H](CO)NC(=O)OC(C)(C)C)c1OC
active: [1] -1.01% | [9] 8.05% | [10] 5.42% | [11] 2.89% | [12] -39.9%
inactive: [2] 24.1% | [3] 16.4% | [4] 23.6% | [5] 42.6% | [6] 13.5% | [7] 19.1% | [8] 71.9% | [13] 18.3% | [14] 32% | [15] 36.4% | [16] 93.3% | [17] 25.3% | [18] 17.2% | [19] 26.5% | [20] 64.8%

Brc1ccc(-c2n(Cc3ccc4ccccc4c3)c(-c3ccccc3)c(-c3ccccc3)[n+]2Cc2ccc3ccccc3c2)cc1
active: [1] -90.1% | [2] -86.7% | [3] -85.4% | [4] -79% | [5] -92.5% | [6] -100% | [7] -97% | [8] -94% | [9] -10.5% | [10] -5.89% | [11] -36.8% | [12] -38% | [13] -77.4% | [14] -100% | [15] -83.3% | [16] -96.7% | [17] -81.7% | [18] -79% | [19] -46.3% | [20] -78.2%

CCOC(=O)c1ccc(Nc2nc(NN)nc(-c3ccc(F)cc3)c2C#N)cc1
inactive: [1] 115% | [2] 120% | [3] 103% | [4] 88.3% | [5] 104% | [6] 103% | [7] 108% | [8] 101% | [9] 91.9% | [10] 89.8% | [11] 72.4% | [12] 103% | [13] 112% | [14] 99.5% | [15] 98.3% | [16] 116% | [17] 109% | [18] 103% | [19] 100% | [20] 110%

COc1ccc(/C=C/c2nc3ccccc3nc2Nc2cccc(C)c2)cc1
inactive: [1] 102% | [2] 89% | [3] 92.7% | [4] 78.4% | [5] 173% | [6] 98.3% | [7] 72.9% | [8] 118% | [9] 98.7% | [10] 82.7% | [11] 85.8% | [12] 95.7% | [13] 98% | [14] 108% | [15] 91.6% | [16] 95.9% | [17] 82.1% | [18] 104% | [19] 92.3% | [20] 105%

Cc1ccc([C@H]2C(C(=O)c3ccc(Cl)cc3)C3(N[C@@H]2c2ccccc2)C(=O)Nc2ccc(Br)cc23)cc1 (stereo not given in full)
inactive: [1] 60.2% | [2] 65.3% | [4] 38.6% | [5] 91.6% | [6] 47% | [7] 44% | [8] 101% | [9] 68.7% | [12] 40.7% | [13] 66.4% | [14] 73.2% | [15] 56.3% | [16] 79.4% | [17] 60.1% | [18] 64% | [19] 83.2% | [20] 55.5%
active: [3] 4.02% | [10] 8.72% | [11] 2.24%

COc1ccc(-c2ccnc(SCc3cc4ccccc4[nH]c3=O)n2)cc1OC
active: [2] -16.6% | [3] -37.6% | [4] -73.4% | [6] -76.6% | [7] -67% | [8] -18.9% | [13] 0.24% | [14] -41% | [15] -2.39% | [16] -69.7% | [19] -23.6% | [20] -40.7%
inactive: [1] 17.4% | [5] 22.9% | [9] 106% | [10] 74% | [11] 40.3% | [12] 45% | [17] 10.9% | [18] 20.7%
